Measured values as given in PubChem BioAssay (EPA / NIEHS).
Active and inactive are the calls of the source. How the source made its calls: active means hit-call score of the fitted dose curve at least 0.9, where 1 is the maximum; inactive means score below 0.9.

Test: ATG_TGFb_CIS: Attagene CIS-FACTORIAL HepG2 Assay for human Transforming Growth Factor (TGF) (AID 2282967)
Settings: HepG2 Attagene CIS TGFb reporter, mRNA transcription; actives raise or lower the signal
Method: ATG_CIS is a cell-based, multiplexed-readout assay that uses HepG2, a human liver cell line, with measurements taken at 24 hours after chemical dosing in a 24-well plate.ATG_TGFb_CIS is one of 52 assay component(s) measured or calculated from the ATG_CIS assay. It is designed to make measurements of mRNA induction, a form of inducible reporter, as detected with fluorescence intensity signals by Reverse transcription polymerase chain reaction (RT-PCR) and Capillary electrophoresis technology.Data from the assay component ATG_TGFb_CIS was analyzed into 1 assay endpoint. This assay endpoint, ATG_TGFb_CIS, was analyzed with bidirectional fitting relative to DMSO as the negative control and baseline of activity. Using a type of inducible reporter, measures of mRNA for gain or loss-of-signal activity can be used to understand the reporter gene at the transcription factor-level as they relate to the gene TGFB1. Furthermore, this assay endpoint can be referred to as a primary readout, because this assay has produced multiple assay endpoints where this one serves a reporter gene function. To generalize the intended target to other relatable targets, this assay endpoint is annotated to the growth factor intended target family, where the subfamily is transforming growth factor beta.
Human liver HepG2 cells are transiently transfected with multiple reporter transcription units (MRTUs) in 6-well plates using FuGene 6 reagent (Roche; 3 ml FuGene/1 mg DNA). The MRTU constructs are regulated by a cis-regulating element (promoter). […] A major difference between the CIS and TRANS system is that in CIS activities of endogenous TFs are measured, whereas the TRANS assay evaluates changes in activities of exogenous, chimeric NR-Gal4 proteins. […] At the end of 24 hour incubation, total RNA was isolated using TriZol reagent (Invitrogen). The isolated RNA is then reverse-transcribed using oligo(dT) primer and Mo-MLV reverse transcriptase (Invitrogen) with DNAse I (Ambion) treatment for 30 min. The one-tenth of the produced cDNA was amplified by PCR using Taq DNA polymerase (Invitrogen) and two reporter sequence-specific primers. The PCR products were fluorescently labeled by primer extension with 6-arboxyfluorescein (6-FAM) 5'-labeled reporter sequence-specific primer (2 min at 95 C, 20 s at 68 C and 10 min at 72 C) and these products were digested with 5U of HpaI (New England Biolabs) for 2h at 37 C. The fragments were purified using Qiaquick PCR columns (Qiagen), analyzed on an ABI 3130xL genetic analyzer (Applied Biosystems) with peak positions identified by using a set of X-rhodamine (ROX)-labeled MapMarker1000 molecular weight standards (BioVentures). The raw capillary electrophoresis data was processed using Attagraph software (Attagene).
With `OCC(F)(F)OC(F)(F)C(F)(F)OC(F)(F)C(F)(F)OC(F)(F)CO` the outcome was “inactive”. For `O=c1[nH]c2ccccc2c(=O)o1`, the outcome was “inactive”. For `OCC(F)(F)OC(F)(F)C(F)(F)OC(F)(F)C(F)(F)OC(F)(F)F`, the outcome was “inactive”. With `CNC(=O)Oc1ccc(N(C)C)c(C)c1` the outcome was “inactive”. In the case of `COP(=O)(CCC(=O)NCO)OC`, the outcome is reported as “inactive”. In the case of `CCOP(=S)(S)OCC`, the outcome is reported as “inactive”. In the case of `CC(C)(C)N(NC(=O)c1ccc(Cl)cc1)C(=O)c1ccccc1`, the outcome is reported as “inactive”. With `CC(Cc1ccc(OCC(=O)O)cc1)NCC(O)c1csc(C(F)(F)F)n1` (stereo not given) the outcome was “inactive”. With `CCCCc1ccccc1` the outcome was “inactive”. With `Nc1ccc([N+](=O)[O-])cc1Cl` the outcome was “inactive”. For `CO/N=C(/C(=O)OC)c1ccccc1COc1ccccc1C`, the outcome was “inactive”. In the case of `ClC(Cl)(Cl)c1ccccc1`, the outcome is reported as “inactive”. In the case of `FC(F)(F)c1ccc(Cl)cc1`, the outcome is reported as “inactive”. For `O=S1(=O)OCC2C(CO1)C1(Cl)C(Cl)=C(Cl)C2(Cl)C1(Cl)Cl` (stereo not given), the outcome was “inactive”. With `CCCCN(CCCC)N=O` the outcome was “inactive”. In the case of `CCOP(=S)(Oc1ccc([N+](=O)[O-])cc1)c1ccccc1` (stereo not given), the outcome is reported as “inactive”. With `CN(C)C(=O)Cl` the outcome was “inactive”. With `Nc1ccc2ccccc2c1` the outcome was “inactive”. In the case of `CCCN(CCC)c1c([N+](=O)[O-])cc(C(C)C)cc1[N+](=O)[O-]`, the outcome is reported as “inactive”. For `CC(Cl)(Cl)C(=O)O`, the outcome was “inactive”. In the case of `CCC(C)(C)c1ccc(O)cc1`, the outcome is reported as “inactive”. In the case of `CC1(C)CN=C(NN=C(/C=C/c2ccc(C(F)(F)F)cc2)/C=C/c2ccc(C(F)(F)F)cc2)NC1`, the AC50 is reported as 11.1 µM (active). With `CC(O)C(F)(F)C(F)(F)F` (stereo not given) the outcome was “inactive”. For `NC(=O)C(F)(F)C(F)(F)F`, the outcome was “inactive”. In the case of `CCCCC(CC)COP(=O)(Oc1ccccc1)Oc1ccccc1` (stereo not given), the outcome is reported as “inactive”. For `CC(C)(C)OOC(C)(C)C`, the outcome was “inactive”. For `CCOP(=S)(OCC)SCSCC`, the outcome was “inactive”. In the case of `COC(N)=O`, the outcome is reported as “inactive”. In the case of `CCCCc1ccc(O)cc1`, the outcome is reported as “inactive”. With `NNC(N)=S` the outcome was “inactive”. For `C=C(C)C(=O)OCC1CO1` (stereo not given), the outcome was “inactive”. For `FC(F)(F)C(F)(C(F)(F)F)C(F)(F)C(F)(F)CC1CO1` (stereo not given), the outcome was “inactive”. In the case of `CC(=O)CCc1ccc2c(c1)OCO2`, the outcome is reported as “inactive”. With `CCCCN(CCCC)SN(C)C(=O)Oc1cccc2c1OC(C)(C)C2` the outcome was “inactive”. With `Nc1cc2c3c(c1)C(c1ccccc1)=N[C@@H](NC(=O)c1cccnc1)C(=O)N3CC2` the outcome was “inactive”. With `Oc1ccccc1Br` the outcome was “inactive”. For `c1nc[nH]n1`, the outcome was “inactive”. With `O=C(O)C(F)(OC(F)(F)C(F)(F)C(F)(F)F)C(F)(F)F` (stereo not given) the outcome was “inactive”. For `O=P(OCC(Br)CBr)(OCC(Br)CBr)OCC(Br)CBr` (stereo not given), the outcome was “inactive”. For `CC(C)(C)c1ccccc1OP(=O)(Oc1ccccc1)Oc1ccccc1`, the outcome was “inactive”.
